# HttQ103 aggreg = qHTS Multiplex Assay to Identify Dual Action Probes in a Cell Model of Huntington: Aggregate Formation (GFP); PC12 HttQ103-GFP aggregates, Acumen cytometry, 40 h; Potency, µM (doses to about 46.1 µM), inactives show at the highest dose activity change, negative = inhibition, usual class: inhibitors; 220,000 compounds, 1.1% hits; also: % is scaled to controls: 0 for no effect and ±100 for the full control effect; nearly all actives have a fitted effect of over 60% in size
#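 Using laser scanning cytometry, GFP-positive aggregates were counted after lysis of PC12 cells induced with 100 nM tebufenozide to express HTT exon 1 Q103–GFP. Compounds were tested in titration.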
# HTT cytoprotect = qHTS Multiplex Assay to Identify Dual Action Probes in a Cell Model of Huntington: Cytoprotection (ATP); PC12 HTT-Q103 induced, cytoprotection, ATP luminescence, 40 h; Potency, µM (top dose mostly 56.4 µM), without a hit: cytoprotection (ATP increase), most hits filed as activators; 230,000 compounds, 0.14% hits; AID 1471, 2008; also: % of control where 0% means no effect; nearly all actives have a fitted effect of over 45% in size
#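 Huntington model: PC12 line, ecdysone-inducible HTTQ103 exon1–GFP, tebufenozide 100 nM. Test articles in a dose series. Endpoint luminescence from cellular ATP.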
# Tau fluor counter = Counterscreen qHTS for Inhibitors of Tau Fibril Formation, Fluorescence Polarization. tau K18 P301L Alexa594 fluorescence, heparin fibrillization. Potency, µM (highest dose often 57.7 µM), without a hit: at the highest dose activity change, negative = decrease. 280,000 compounds, 0.93% hits. AID 1463, 2008; also: % is scaled to controls: 0 for no effect and ±100 for the full control effect; nearly all actives have a fitted effect of over 55% in size
#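 Human tau K18 P301L (15 uM unlabeled, 0.24 uM Alexa 594-labeled) in 100 mM sodium acetate pH 7 with 20 uM heparin, 6 hr at 37 C. ThT 30 uM added, 1 hr ambient; Alexa 594 FP and total fluorescence read at 555/632 nm.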
# Tau ThT inhib = qHTS for Inhibitors of Tau Fibril Formation, Thioflavin T Binding | Microtubule-associated protein tau (Homo sapiens), P10636 | recombinant tau K18 P301L (four-repeat tau fragment), heparin-induced fibrillization, ThT fluorescence | Potency, µM (highest dose often 57.4 µM), for the others: at the highest dose activity, negative = inhibition, most hits filed as inhibitors | 270,000 compounds, 2.1% hits | AID 1460, 2008; also: % is scaled to controls: 0 for no effect and ±100 for the full control effect; nearly all actives have a fitted effect of over 55% in size
# Target sequence (P10636 561-689 P618L limits assumed): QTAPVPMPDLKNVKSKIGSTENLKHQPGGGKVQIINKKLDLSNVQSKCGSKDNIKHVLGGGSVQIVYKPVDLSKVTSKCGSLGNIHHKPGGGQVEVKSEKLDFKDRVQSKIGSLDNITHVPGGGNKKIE
#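 In this qHTS, human K18 P301L tau is incubated with compound and heparin for 6 hr at 37 C, and Thioflavin T fluorescence then reports fibril load.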
# Tau FP inhib = qHTS for Inhibitors of Tau Fibril Formation, Fluorescence Polarization. 280,000 compounds, 0.39% hits. Potency, µM (titrated, usually from 57.7 µM), without a hit: top-dose activity, negative = inhibition, most hits filed as inhibitors. AID 1468, 2008. K18 P301L tau heparin fibrillization, Alexa594 FP, 6 h. Microtubule-associated protein tau (Homo sapiens), P10636; also: % is scaled to controls: 0 for no effect and ±100 for the full control effect; nearly all actives have a fitted effect of over 55% in size
#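 K18 P301L tau (15 uM unlabeled/0.24 uM Alexa 594-labeled, final) + compound + heparin 20 uM final; 100 mM NaOAc pH 7; 6 hr 37 C; ThT 30 uM final added, 1 hr RT; FP ex 555/em 632 nm.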
# * hit, by the source's call; ? = inconclusive; · = not tested or not shown; [ ] = remark or other dose. Hits are enriched below; roughly 3.7% of the tested compounds scored in any of these assays. Calls follow the shape of the dose curve; as a rule, active = well fitted curve in the direction sought with a large enough effect; inconclusive = small, poorly fitted or top-dose-only effect, or another doubt; inactive = no such curve, though single readings can be large; an effect the other way counts as inactive or inconclusive. Potency is read from the fitted curve at half-maximal effect.
SMILES,HttQ103 aggreg,HTT cytoprotect,Tau fluor counter,Tau ThT inhib,Tau FP inhib
N#C/C(=C\c1ccc(N2CCOCC2)o1)c1nc2ccccc2[nH]1,-30.6%,-60.0%,?,7.94µM*,-11.3%
CCOC(=O)c1c(Nc2ccc(OC)cc2)nnc(-c2ccccc2)c1-c1ccccc1,·,·,-24.4%,?,1.1%
Cc1cc(N2CCCCC2)nc2ccc(NC(=O)/C=C/c3ccccc3OC(C)C)cc12,·,·,7.08µM*[quencher],?,13.0%
COc1ccc(N=N/C(C(C)=O)=C(/C)O)cc1,-9.9%[9.22 µM],-2.2%[10 µM],-13.4%,15.8µM*,2.3%
CCOC(=O)c1c(C)[nH]c(N=Nc2ccccc2C)c1C,-6.8%,5.9%,?,5.01µM*,5.0%
Cc1ccc(C(=O)Nc2nc(=O)n(C(=O)c3ccccc3Cl)s2)cc1,-16.5%,?,-29.0%,12.6µM*,?
COC(=O)c1cc(C)sc1NC(=O)C1CC(=O)NN1Cc1ccccc1 (stereo unspecified),18.9%,1.3%[10 µM],-3.7%,-3.6%,1.9%
O=C(O)CCC(=O)c1ccc[nH]1,·,-0.9%[10 µM],·,·,·
CC1(C)Cc2c(C#N)c(N3CCN(C(=O)c4ccco4)CC3)nc(-c3ccco3)c2CS1,23.7%,25.4%[10 µM],-2.2%,-1.0%,7.1%
CC1=C(C(=O)Nc2ccc(C)cc2C)C(CC(C)C)n2nc(SCc3ccccc3C)nc2N1 (stereo unspecified),·,·,-3.6%,-2.1%,-3.0%
O=C(O)c1cccc(N2C(=O)c3ccc(Oc4ccc(Cl)cc4)cc3C2=O)c1,1.4%,-13.5%,8.5%,-2.1%,0.2%
Brc1ccc(-c2csc(NNC3=NCCCCC3)n2)cc1,-31.0%,-44.7%,?,?,-6.0%
Cc1[nH]c2ccccc2c1/C=N/NC(=O)C1CC1(c1ccccc1)c1ccccc1 (stereo unspecified),12.6µM*,8.5%[10 µM],5.01µM*[quencher],?,-5.2%
C=C1C(n2cnc3c(=O)[nH]c(N)nc32)C[C@H](O)[C@H]1CO (stereo partly specified),-29.7%,3.5%,·,·,·
Cc1nc(NCCCn2ccnc2)c2ccccc2n1,-16.0%,6.5%,6.9%,-6.0%,3.6%
Cc1cc(Nc2cccc(Cl)c2)nc2ccc(NC(=O)Cc3c(F)cccc3Cl)cc12,·,·,7.94µM*[quencher],?,-13.0%
C[C@H](NC(=O)N1CCc2nc(-c3ccccc3)c3c(c2C1)CO[C@@H](C)C3)c1ccccc1,·,5.8%[10 µM],0.0%[11.6 µM],-3.9%[11.5 µM],11.8%[11.6 µM]
O=C(O)/C=C\C(=O)Nc1ccc(N2CCN(c3ccc(F)cc3)CC2)cc1,6.2%[9.22 µM],7.7%[10 µM],?,5.62µM*,-16.0%
O=C(O)CC1c2ccccc2CCN1C(=O)Nc1cc(Cl)ccc1Cl (stereo unspecified),·,·,8.4%,-2.4%,6.0%
COC(=O)/C(=C\c1c[nH]c2ccccc12)NC(C)=O,1.9%,-9.0%,-6.9%,-11.3%,-4.5%
COC(=O)c1c(N)n(-c2ccc(N3CCOCC3)cc2)c2nc3ccccc3nc12,11.2%,-20.2%[10 µM],?,10µM*,?
NC(=S)Cc1nc(-c2ccc(Cl)cc2)cs1,-9.1%,?,?,15.8µM*,?
O=C(CCCn1ccc2cc(S(=O)(=O)N3CCCC3)ccc21)NCc1ccc(Cl)cc1,·,·,-25.6%,-0.3%,?
COc1ccc(N/N=C(\C#N)C(=N)SCc2ccccc2)cc1,7.94µM*,?,?,14.1µM*,5.1%
CCC1CN(C(=O)N2CCC(C(=O)Nc3ccccc3F)CC2)c2ccccc2O1 (stereo unspecified),·,·,2.51µM*[quencher],-6.0%,3.4%
O=C(CCCC(=O)NCC1CCCO1)NCC1CCCO1 (stereo unspecified),-9.7%,-10.8%,5.3%,-1.2%,3.5%
CSc1ccc(C2c3[nH]c4ccccc4c3CCN2C(=O)CCC2CCCC2)cc1 (stereo unspecified),·,·,3.3%,-1.0%,-0.8%
COC(=O)C1=C(C(=O)OC)[C@@H]2N(Cc3ccccc3)c3ccccc3[C@@]23C[C@@H](C(=O)OC)N(S(=O)(=O)c2ccc4c(c2)OCCN4C)C3=N1,·,-17.1%[10 µM],-8.4%[11.6 µM],3.4%[11.5 µM],6.3%[11.6 µM]
CCOC(=O)c1c(-c2cccc([N+](=O)[O-])c2)csc1NC(=O)C1CC1,25.9%,-13.7%,-29.6%,?,0.3%
CCCCCCCC/C=C\CCCCCCCC(=O)N(CCO)CCO,·,4.7%,·,·,·
